Screening results: PubChem BioAssay, National Center for Advancing Translational Sciences (NCATS)
IMPase Li cell: qHTS Assay for Identifying the Cell-Membrane Permeable IMPase Inhibitors: Potentiation with Lithium; hit rate 0.35% among 210,000; CHO-M1 cells, IP1 TR-FRET (IP-One), carbachol + lithium; AID 1457, 2008; Potency, µM (series often up to 59.4 µM), hits mostly inhibitors;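 note: IP1 builds up when IMPase is blocked and the TR-FRET signal falls; nearly all actives have a fitted effect of over 50% in size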
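Concentration–response in CHO-M1 cells, lithium-potentiated; 30 min at 37C. IP1 detected by competitive TR-FRET after 10 min lysis at RT. Hill-fitted AC50.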
12-hLO inh: qHTS Assay for Inhibitors of 12-hLO (12-human lipoxygenase). Polyunsaturated fatty acid lipoxygenase ALOX12 (Homo sapiens), P18054. purified 12-hLO, xylenol orange hydroperoxide absorbance. Potency, µM (highest dose often 57.1 µM), actives largely listed as inhibitors. hit rate 0.12% among 150,000. AID 1452, 2008; note: nearly all actives have a fitted effect of over 55% in size
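Purified human 12hLO (150 nM), preincubated 15 min with compound, then 40 uM arachidonic acid for 30 min, room temperature, Hepes pH 7.0 with 0.01% Triton X-100. Hydroperoxide detected by ferrous iron/xylenol orange; 573/405 nm absorbance ratio gives reaction progress.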
HPGD inh: qHTS Assay for Inhibitors of HPGD (15-Hydroxyprostaglandin Dehydrogenase) | hit rate 4.3% among 150,000 | purified HPGD, NADH fluorescence kinetic, PGE2 substrate | AID 894, 2007 | Potency, µM, hits mostly inhibitors; active = well fitted inhibition curve with a large enough effect, not every such curve was filed as active; inconclusive = small, poorly fitted or top-dose-only effect, or another doubt; inactive = no such curve, though single readings can be large or run the other way
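20 nM HPGD preincubated 15 min at room temperature with compound in 50 mM Tris-HCl pH 8, 0.01% Tween 20. Started with 1 mM NAD+ and 30 uM prostaglandin E2; NADH fluorescence (360/450 nm) read 5 times over 30-s intervals, last minus first.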
NPSR antag: qHTS Assay for Antagonists of the Neuropeptide S Receptor: cAMP Signal Transduction; Q6W5P4; CHO-NPSR cells, cAMP TR-FRET, antagonist mode; Potency, µM (highest dose often 38.3 µM), actives largely listed as inhibitors; hit rate 1% among 220,000; note: nearly all actives have a fitted effect of over 50% in size
IMPase inh: qHTS Assay for Identifying the Cell-Membrane Permeable IMPase Inhibitors; CHO-M1 cells, IP1 accumulation, HTRF TR-FRET ratio; inhibition (IP1 accumulation), % at 46.1 µM; 120,000 tested, under 10 active; AID 901, 2007; active = well fitted curve in the direction sought with a large enough effect in the signal ratio, not every such curve was filed as active; inconclusive = small, poorly fitted or top-dose-only effect, or a change in a side signal; inactive = no such curve, though single readings can be large or run the other way; the % refers to the signal ratio;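 note: cells stimulated with carbachol in lithium chloride buffer; higher means more IMPase inhibition seen as more IP1 and lower FRET ratio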
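In this qHTS, compounds (final up to 46 uM) act on CHO-M1 cells that are then activated through the M1 receptor with carbachol, in pH 7.4 buffer containing 50 mM LiCl, for 30 min. IP1 accumulation is quantified by the IP-One immunoassay.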
ALDH1A1 block: qHTS Assay for Inhibitors of Aldehyde Dehydrogenase 1 (ALDH1A1); Purified ALDH1A1, NADH fluorescence, propionaldehyde substrate; Aldehyde dehydrogenase 1A1 (Homo sapiens), P00352; Potency, µM (doses to about 75.3 µM), hits mostly inhibitors; AID 1030, 2008; hit rate 7.3% among 220,000; active = well fitted inhibition curve with a large enough effect, not every such curve was filed as active; inconclusive = small, poorly fitted or top-dose-only effect, or another doubt; inactive = no such curve, though single readings can be large or run the other way
Target sequence (P00352 whole entry, looked up): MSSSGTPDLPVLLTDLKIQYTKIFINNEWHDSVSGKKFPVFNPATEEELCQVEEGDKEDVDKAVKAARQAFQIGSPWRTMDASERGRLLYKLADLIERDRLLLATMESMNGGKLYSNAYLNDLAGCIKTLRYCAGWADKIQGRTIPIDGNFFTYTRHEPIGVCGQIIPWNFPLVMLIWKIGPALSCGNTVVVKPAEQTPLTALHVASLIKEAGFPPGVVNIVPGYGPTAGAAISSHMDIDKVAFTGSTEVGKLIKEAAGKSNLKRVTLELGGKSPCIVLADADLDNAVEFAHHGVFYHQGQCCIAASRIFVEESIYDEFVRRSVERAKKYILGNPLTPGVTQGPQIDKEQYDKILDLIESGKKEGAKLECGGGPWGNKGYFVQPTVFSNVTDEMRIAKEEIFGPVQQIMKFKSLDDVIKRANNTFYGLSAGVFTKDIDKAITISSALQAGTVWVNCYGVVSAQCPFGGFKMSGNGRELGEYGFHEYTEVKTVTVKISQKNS
Each line names hits and unclear results; the compound was inactive in the other large screens. The list is not random: actives were taken first. Their share in the collection is about 8.9%. Unless noted, calls come from the whole dose curve; as a rule, active = well fitted curve in the direction sought with a large enough effect; inconclusive = small, poorly fitted or top-dose-only effect, or another doubt; inactive = no such curve, though single readings can be large; an effect the other way counts as inactive or inconclusive.

CCCC(C)n1[nH]c(=O)c2c1NC(=O)CSC2c1ccc(OC)cc1 (stereo unspecified)	none
O=S1OCC2C(CO1)C1(Cl)C(Cl)=C(Cl)C2(Cl)C1(Cl)Cl (stereo unspecified)	none (no result: NPSR antag, IMPase inh)
O=C(Cn1c(=O)c(C(F)(F)F)nc2ccccc21)N1CCC2(CC1)OCCO2	ALDH1A1 block inconclusive
CCOc1ccc(CC2C(=O)NC(=O)N(c3ccc(CC)cc3)C2=O)cc1 (stereo unspecified)	IMPase inh inconclusive, ALDH1A1 block 22µM
COc1ccc(C(CC(=O)N2CCC3(CC2)OCCO3)NS(=O)(=O)c2ccc(F)cc2)cc1 (stereo unspecified)	none
COc1ccc(N2C(=O)CS(=O)C(c3ccccc3)C2=O)cc1 (stereo unspecified)	ALDH1A1 block 1.1µM (no result: 12-hLO inh, HPGD inh, IMPase inh)
Cc1ccc(-n2nc(C)c3c2NC(=O)CSC3c2ccc3c(c2)OCO3)cc1 (stereo unspecified)	12-hLO inh inconclusive, HPGD inh 18µM, ALDH1A1 block inconclusive
COc1ccc(C2SCC(=O)Nc3c2c(C)nn3-c2ccccc2)cc1 (stereo unspecified)	HPGD inh 13µM
C[C@H]1C2C=C[C@H]1[C@@H](C(=O)O)[C@@H]2c1c2ccc(=O)c(O)c-2oc2c(O)c(O)ccc12	HPGD inh 3.5µM (no result: 12-hLO inh, NPSR antag, IMPase inh)
O=C(c1ccccc1)C1CCCN(Cc2nc(-c3cnccn3)no2)C1 (stereo unspecified)	none (no result: 12-hLO inh, HPGD inh, IMPase inh)
COc1ccc(N2C(=O)CC(N3CCC(n4c(=O)[nH]c5ccccc54)CC3)C2=O)cc1 (stereo unspecified)	ALDH1A1 block inconclusive
CC(=O)c1ccc(Oc2ccc(C(=O)c3ccc(C)c(C)c3)cc2[N+](=O)[O-])cc1	HPGD inh 7.1µM, ALDH1A1 block 0.79µM (no result: IMPase inh)
N#CC(C#N)=Cc1cc(O)c(O)c(O)c1	12-hLO inh inconclusive, HPGD inh inconclusive, NPSR antag inconclusive, ALDH1A1 block 28µM
CCCOP(=O)(OCCC)c1nc(-c2ccccc2)oc1NCc1ccccc1	HPGD inh inconclusive, ALDH1A1 block inconclusive (no result: IMPase inh)
O=C(c1ccccc1F)c1cn(Cc2ccc(F)cc2)c2ccccc12	ALDH1A1 block inconclusive (no result: IMPase inh)
Cc1ccccc1C(=O)NNC(=S)NC(=O)COc1ccccc1	12-hLO inh inconclusive, HPGD inh 25µM, ALDH1A1 block 7.1µM
CC1(C)C(=O)C=C[C@]2(C)[C@H]3CC[C@@]4(C)[C@H](c5ccoc5)OC(=O)[C@H]5O[C@]54[C@]3(C)[C@H](O)C[C@@H]12	none (no result: IMPase inh)
CN(N=O)c1ccc(O)c(O)c1	HPGD inh 8.9µM, ALDH1A1 block 16µM
CC1(C)N([O-])[N+](=O)C1(C)Br (stereo unspecified)	HPGD inh 32µM, ALDH1A1 block 11µM (no result: NPSR antag, IMPase inh)
O=C(OCC(=O)N1CCN(c2ccccc2)CC1)c1cnc(Cl)c(Cl)c1	ALDH1A1 block 8.9µM (no result: 12-hLO inh, HPGD inh, IMPase inh)
CCOc1ccc(N2C(=O)c3ccccc3C2=O)cc1	IMPase inh inconclusive
O=C(CN1CCOCC1)c1cccc2ccccc12	ALDH1A1 block 13µM
CCn1cnc2c(Nc3cccc(Cl)c3)nc(N[C@@H]3CCCC[C@@H]3N)nc21	none (no result: 12-hLO inh, IMPase inh)
COc1ccc(C(=O)C2CCCN(Cc3ccccn3)C2)c(OC)c1 (stereo unspecified)	none (no result: 12-hLO inh, HPGD inh, IMPase inh)
O=C(O)[C@@H]1[C@H](C(=O)O)[C@]2(Cl)C(Cl)=C(Cl)[C@@]1(Cl)C2(Cl)Cl	ALDH1A1 block 3.2µM (no result: NPSR antag, IMPase inh)
CC(=O)c1ccc2c(c1)C1C(Cl)C(Sc3ccccc3[N+](=O)[O-])CC1C(C(=O)O)N2 (stereo unspecified)	HPGD inh inconclusive, ALDH1A1 block 1.8µM
CCCN(CCC)[C@@H]1CCc2ccc(O)cc2C1	none
c1ccc(C2CN3CCC2CC3)cc1 (stereo unspecified)	none (no result: IMPase Li cell, 12-hLO inh, HPGD inh, IMPase inh, ALDH1A1 block)
